A word on the inhibition: it is the relative decrease from the control value, in per cent.

This is one part of the list. Unmarked numbers belong to inactive results. Active and inactive are the calls of the source.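 The calls were made as follows: active = average inhibition reaching 50% or more with the compound at 20 µM; inactive = the rest.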

The experiment concerns diaphorase (Clostridium kluyveri). The experiment in a line: diaphorase inhibitors and chemical oxidizers, confirmation, counter-screen for P. falciparum G6PD inhibitor project, biochemical, fluorescence intensity, 10 µM NADPH (AID 504862).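 Also: resorufin red fluorescence formed as diaphorase reduces resazurin using NADPH; 0% = DMSO with enzyme and 100% = DMSO without enzyme.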 The note with it: diaphorase-coupled resazurin reduction, NADPH 10 uM, at 20 µM, hits give high values. A general note: The purpose of a counterscreen is to sort out artefacts and off-target activity.
In the case of `O=C(Nc1nc(-c2ccncc2)cs1)C1COc2ccccc2O1` (stereo unspecified), the inhibition was -37.4%. The same measure for `O=C1C=CC(=O)N1c1ccc(N2CCCCC2)cc1`: -20%.

For `O=C1/C(=C\c2ccc([N+](=O)[O-])cc2)CS(=O)(=O)C/C1=C/c1ccc([N+](=O)[O-])cc1`, the inhibition was -19.8%. The same measure for `O=C(NC1=CC(=O)c2ccccc2C1=O)c1ccccc1`: 48.7%; for `Cc1ccc(NC(=O)Cn2sc3ccccc3c2=O)cc1`: 0.47%. For `COc1cccc(C(=O)Nc2nnc(S(=O)(=O)N(C)c3ccccc3)s2)c1` the value was 89.1% (active); for `Cc1cccc(C(=O)Nc2nnc(S(=O)(=O)N3CCCCCC3)s2)c1`, 46.7%. For `COc1cccc(C(=O)Nc2nnc(S(=O)(=O)N3CCCCC3)s2)c1` the value was 72.7% (active); for `CCOC(=O)C1=C(c2ccc(OC)cc2)C(=O)c2ccccc2C1=O`, 84.4% (active). Regarding `CCN1CCCC1CNC(=O)c1ccc2c(c1)NC(=O)/C(=C\c1ccccc1F)S2` (stereo unspecified), the inhibition was -2.12%. As to `COc1ccc(OCc2nnc3n2N=C(c2ccccc2)C(CC(=O)O)S3)cc1` (stereo unspecified), the inhibition is -3.99%.

As to `CCN(CC)c1ccc2oc(=O)c(C)nc2c1`, the inhibition is 87.7% (active). For `CCSc1nnc(NC(=O)c2ccc(C)cc2)s1` the value was 61.9% (active).

`C=CCc1ccccc1OCC(=O)N/N=C/c1ccccc1OCC`: the inhibition was 43.3%. For `COc1cccc(C(=O)Nc2nnc(S(=O)(=O)N3CCOCC3)s2)c1` the value was 69.5% (active); for `c1ccc(-c2cn3c(n2)CCc2ccc4cccnc4c2-3)cc1`, 10.4%; for `O=C(CN1CCN(c2ccc(O)cc2)CC1)Nc1cc(S(=O)(=O)N2CCOCC2)ccc1Cl`, -6.79%.

As for `Cc1ccc(/C=C/C(=O)Nc2ccc([N+](=O)[O-])c(NC(=O)/C=C/c3ccc(C)o3)c2)o1`, the inhibition is -11.9%. The same measure for `O=C(Nc1nnc(S(=O)(=O)N2CCOCC2)s1)c1cccc(Br)c1`: 56.5% (active). The same measure for `CCOc1ccccc1/C=N/NC(=O)CNC(=O)COc1ccccc1`: 96.9% (active); for `Cn1c(-c2sccc2OCc2cccc(C(F)(F)F)c2)n[nH]c1=S`: 4.08%; for `COc1ccc(CCn2c(NN=C3CCCC3)nc3c2c(=O)[nH]c(=O)n3C)cc1`: 7.63%. The same measure for `COc1ccc2c(c1)c(=Cc1ccc(N(C)C)cc1)c1cc(-c3ccccc3)[n+](C)n12`: 17.5%; for `OCCN1CCN(C(=S)c2ccc(-c3ccccc3)cc2)CC1`: -9.62%.

With `COc1ccc(CC(=O)NCC(=O)N/N=C/c2cc(Br)ccc2OC)cc1`, the inhibition was 87.8% (active). The same measure for `O=C(Nc1nnc(S(=O)(=O)N2CCCCCC2)s1)c1cccc(Br)c1`: 52.1% (active). The same measure for `O=[N+]([O-])c1c(NCCO)cc(Sc2nc3ccccc3s2)c2nonc12`: -9.49%; for `COc1c(O)ccc2c1CN1CCc3cc4c(cc3C1C2)OCO4` (stereo unspecified): 12.4%. The same measure for `Cc1ccnc(-n2sc3ccccc3c2=O)n1`: -36%; for `CC(C)(C)NC(=O)COc1ccc(CNc2ccc3[nH]c(=O)[nH]c3c2)cc1`: 27.4%; for `O=c1[nH]c2ccccc2n2c(-c3ccccc3)nnc12`: 37.2%.

Source of the values: PubChem BioAssay AID504862 (Sanford-Burnham Center for Chemical Genomics, 2011).
